About 2,000 (36%) of roughly 5,500 compounds were called active. Not shown: some 18% with an inconclusive outcome. Cut-off read from the data, not from the text of the source: active = normalized growth mostly below about 0.91 (no sharp cut-off); inconclusive = no clear call, values can overlap the other calls; inactive = mostly above about 0.92. The list shows a part of the results.
Test: chemical genetic growth profiling, strain panel (AID 1159580);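 note: tested at 20 µM; growth read once vehicle control cultures reached saturation at 30 °C; 1 = growth at the plate median or of vehicle wells; lower values mean less growth of the strain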
Details: S. cerevisiae deletion strains, growth OD
[1] = locus YAR019C, strain CDC15, active compounds read low
[2] = locus YBL105C, strain PKC1, active compounds read low
[3] = locus YBR135W, strain CKS1, active compounds read low
[4] = locus YBR136W, strain MEC1, active compounds read low
[5] = locus YBR160W, strain CDC28, active compounds read low
[6] = locus YDL017W, strain CDC7, active compounds read low
[7] = locus YDL028C, strain MPS1, active compounds read low
[8] = locus YDL101C, strain DUN1, active compounds read low
[9] = locus YDL108W, strain KIN28, active compounds read low
[10] = locus YDL132W, strain cdc53, active compounds read low
[11] = locus YDL214C, strain PRR2, active compounds read low
[12] = locus YDR052C, strain DBF4, active compounds read low
[13] = locus YDR054C, strain cdc34, active compounds read low
[14] = locus YDR226W, strain ADK1, active compounds read low
[15] = locus YDR477W, strain SNF1, active compounds read low
[16] = locus YER123W, strain YCK3, active compounds read low
[17] = locus YER133W, strain GLC7, active compounds read low
[18] = locus YFL009W, strain cdc4, active compounds read low
[19] = locus YFL029C, strain CAK1, active compounds read low
[20] = locus YFR003C, strain YPI1, active compounds read low
[21] = locus YFR019W, strain FAB1, active compounds read low
[22] = locus YFR028C, strain CDC14, active compounds read low
[23] = locus YGR040W, strain KSS1, active compounds read low
[24] = locus YGR052W, strain FMP48, active compounds read low
[25] = locus YGR092W, strain DBF2, active compounds read low
[26] = locus YHR030C, strain SLT2, active compounds read low
[27] = locus YHR079C, strain IRE1, active compounds read low
[28] = locus YHR082C, strain KSP1, active compounds read low
[29] = locus YHR205W, strain SCH9, active compounds read low
[30] = locus YIL147C, strain SLN1, active compounds read low
[31] = locus YJL095W, strain BCK1, active compounds read low
[32] = locus YJL128C, strain PBS2, active compounds read low
[33] = locus YJL157C, strain FAR1, active compounds read low
[34] = locus YJR016C, strain ILV3, active compounds read low
[35] = locus YJR066W, strain TOR1 (second series), active compounds read low
[36] = locus YJR066W, strain TOR1, active compounds read low
[37] = locus YKL048C, strain ELM1, active compounds read low
[38] = locus YKL067W, strain YNK1, active compounds read low
[39] = locus YKL101W, strain HSL1, active compounds read low
[40] = locus YKL193C, strain SDS22, active compounds read low
[41] = locus YKL203C, strain TOR2, active compounds read low
[42] = locus YLR113W, strain HOG1, active compounds read low
[43] = locus YLR133W, strain CKI1, active compounds read low
[44] = locus YLR403W, strain SFP1, active compounds read low
[45] = locus YML070W, strain DAK1, active compounds read low
[46] = locus YMR001C, strain CDC5, active compounds read low
[47] = locus YMR205C, strain PFK2 (second series), active compounds read low
[48] = locus YMR277W, strain FCP1, active compounds read low
[49] = locus YNL006W, strain LST8, active compounds read low
[50] = locus YNL020C, strain ARK1, active compounds read low
[51] = locus YNL161W, strain CBK1, active compounds read low
[52] = locus YNL183C, strain NPR1, active compounds read low
[53] = locus YNL207W, strain RIO2, active compounds read low
[54] = locus YNL222W, strain SSU72, active compounds read low
[55] = locus YNL307C, strain MCK1 (second series), active compounds read low
[56] = locus YOL078W, strain AVO1, active compounds read low
[57] = locus YOL136C, strain PFK27, active compounds read low
[58] = locus YOR061W, strain CKA2, active compounds read low
[59] = locus YOR119C, strain RIO1, active compounds read low
[60] = locus YOR231W, strain MKK1, active compounds read low
[61] = locus YOR329C, strain SCD5, active compounds read low
[62] = locus YPL031C, strain PHO85, active compounds read low
[63] = locus YPL153C, strain RAD53, active compounds read low
[64] = locus YPL204W, strain HRR25, active compounds read low
[65] = locus YPL209C, strain IPL1, active compounds read low
[66] = locus YPL256C, strain CLN2, active compounds read low
[67] = locus YPR025C, strain CCL1, active compounds read low
[68] = locus YPR106W, strain ISR1, active compounds read low
[69] = locus YPR111W, strain DBF20, active compounds read low
[70] = strain NNK1, active compounds read low
[71] = strain TSCII, active compounds read low

Measured: normalized growth

COc1ccc(C(=O)NCc2csc3ccc(Cl)cc23)cc1OC
inactive: [1] 0.971 | [2] 0.97 | [3] 0.985 | [4] 0.975 | [5] 0.975 | [6] 0.982 | [7] 0.986 | [8] 0.973 | [9] 0.981 | [10] 0.979 | [11] 0.986 | [12] 0.971 | [13] 0.955 | [14] 0.975 | [15] 0.982 | [16] 0.977 | [17] 0.978 | [18] 0.97 | [19] 0.974 | [20] 0.977 | [21] 1 | [22] 0.977 | [23] 0.994 | [24] 1.05 | [25] 0.981 | [26] 1.03 | [27] 1.01 | [28] 1.05 | [29] 0.972 | [30] 0.975 | [31] 1.05 | [32] 0.92 | [33] 0.988 | [34] 0.975 | [35] 1.01 | [36] 1.07 | [37] 0.98 | [38] 0.987 | [39] 0.994 | [40] 0.977 | [41] 1.05 | [42] 0.92 | [43] 0.976 | [44] 0.994 | [45] 0.983 | [46] 0.979 | [47] 0.986 | [48] 0.973 | [49] 0.983 | [50] 0.985 | [51] 0.975 | [52] 0.999 | [53] 0.962 | [54] 0.972 | [55] 0.972 | [56] 0.977 | [57] 0.98 | [58] 1 | [59] 1.05 | [60] 0.983 | [61] 0.975 | [62] 0.994 | [63] 0.995 | [64] 0.974 | [65] 0.972 | [66] 0.947 | [67] 0.976 | [68] 0.966 | [69] 0.954 | [70] 0.97 | [71] 0.984

NNC(=O)c1csc(Cc2c(Cl)sc3ccc(Cl)cc23)n1
inactive: [1] 0.979 | [2] 0.983 | [3] 1 | [4] 0.993 | [5] 0.996 | [6] 0.985 | [7] 0.996 | [8] 0.985 | [9] 1 | [10] 0.975 | [11] 1.02 | [12] 0.986 | [13] 0.968 | [14] 0.996 | [15] 0.979 | [16] 1.01 | [17] 0.979 | [18] 0.991 | [19] 0.971 | [20] 0.994 | [21] 0.992 | [22] 0.994 | [23] 0.988 | [24] 1.11 | [25] 0.969 | [26] 1 | [27] 0.977 | [28] 1.04 | [29] 1.01 | [30] 0.99 | [31] 0.994 | [32] 0.998 | [33] 0.994 | [34] 0.981 | [35] 0.983 | [36] 1.05 | [37] 1 | [38] 1 | [39] 1.02 | [40] 0.983 | [41] 1.04 | [42] 1.07 | [43] 1 | [44] 0.978 | [45] 1.01 | [46] 0.989 | [47] 1.01 | [48] 0.981 | [49] 0.998 | [50] 0.999 | [51] 0.983 | [52] 1.03 | [53] 0.983 | [54] 0.986 | [55] 1.01 | [56] 0.976 | [57] 1 | [58] 1.01 | [59] 1.07 | [60] 0.986 | [61] 0.99 | [62] 0.984 | [63] 0.974 | [64] 0.971 | [65] 0.984 | [66] 1.03 | [67] 0.995 | [68] 0.998 | [69] 0.992 | [70] 0.984 | [71] 0.982

CNC(=O)n1nc(C)c(Cc2csc3ccc(Cl)cc23)c1C
inactive: [1] 0.995 | [2] 0.998 | [3] 0.984 | [4] 0.997 | [5] 0.991 | [6] 0.994 | [7] 0.997 | [8] 1.01 | [9] 0.993 | [10] 1 | [11] 0.943 | [12] 1 | [13] 0.99 | [14] 0.99 | [15] 0.976 | [16] 0.906 | [17] 0.959 | [18] 0.999 | [19] 0.993 | [20] 0.993 | [21] 0.928 | [22] 0.978 | [23] 0.95 | [24] 0.989 | [25] 0.949 | [26] 0.935 | [27] 0.893 | [28] 0.936 | [29] 0.921 | [30] 0.993 | [31] 0.94 | [32] 0.934 | [33] 0.961 | [34] 0.994 | [35] 0.931 | [36] 1.02 | [37] 0.983 | [38] 0.91 | [39] 0.951 | [40] 0.991 | [41] 0.996 | [42] 0.902 | [43] 0.937 | [44] 0.942 | [45] 0.917 | [46] 0.988 | [47] 0.933 | [48] 0.988 | [49] 0.988 | [50] 0.934 | [51] 0.993 | [52] 0.896 | [53] 0.993 | [54] 0.992 | [55] 0.925 | [56] 0.991 | [57] 0.926 | [58] 0.957 | [59] 1.03 | [60] 0.894 | [61] 0.997 | [62] 0.966 | [63] 0.936 | [64] 0.926 | [65] 0.993 | [67] 0.998 | [68] 0.999 | [69] 0.979 | [70] 0.991 | [71] 0.989
active: [66] 0.855
